Measured values published in PubChem BioAssay (NCI).
The panel holds about 83,000 compounds, 20% with a hit somewhere; the sample as a whole holds those more often.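 Treatment: one concentration, 48 hours, 96-well format. Scoring: percent growth, with anything below 10 considered active.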 Calls of active or inactive are those of the source.

These molecules were tested on SF-268 CNS (assay: NCI-60 one-dose screen, 48 h (100 = growth as untreated, 0 = no growth, -100 = all killed)). Settings: 10 µM unless noted.

SMILES	growth
O=C(CCl)c1ccc([N+](=O)[O-])o1	1.57% (active)
CCCCCSC1C2C(=O)C(Br)=CC13CCNc1c(O)c4c5c(c13)=[N+]2CCC=5C=N4 (configuration not stated)	-51.7% (active)
COc1ccc(C/C(C)=C(\c2ccc(OCCN3CCOCC3)cc2)c2ccc(OC(=O)Cc3ccccc3)cc2)cc1	-21.3% (active)
Cn1cc(-c2csc(-c3cn(CCCCN4CCCCC4)c4ccc(F)cc34)n2)c2cccnc21	72% (inactive)
COc1ccc2c(c1)c(-c1nc(-c3cn(C)c4ncccc34)cs1)cn2CCCCN1CCCCC1	-37.9% (active)
C[n+]1c(/C=C/c2ccc(N(CCCl)CCCl)cc2)sc2ccccc21	57.7% (inactive)
C=CC[Se]C(=O)c1ccccc1OC(C)=O	27.1% (inactive)
CC(=O)OC1CCC2C3CCC4=C/C(=N/OC(=O)c5ccc(N(CCCl)CCCl)cc5)CCC4(C)C3CC(C)C12 (configuration not stated)	62.9% (inactive)
CCCCCCCC[n+]1ccc2ccccc2c1	80.4% (inactive)
Cn1cccc1C1CC(=O)N(CCC[Se]C#N)C1=O (configuration not stated)	-31.8% (active)
C[Se]C(=O)c1ccccc1OC(C)=O	18.3% (inactive)
O=C1Nc2ccccc2C2c3cccn3-c3ccccc3CN12 (configuration not stated)	75.1% (inactive)
CCOC(=O)[C@@H](C)C[C@H](Cc1ccccc1)NC(=O)c1csc([C@@H](C[C@H](C(C)C)N(C)C(=O)[C@H](CCC(C)C)NC(=O)[C@H]2CCCCN2C)OC(C)=O)n1	22.1% (inactive)
COC(=O)[C@H](C[C@H](Cc1ccccc1)NC(=O)c1csc([C@@H](C[C@H](C(C)C)N(C)C(=O)[C@@H](NC(=O)[C@H]2CCCCN2C)C(C)C)OC(C)=O)n1)NC(=O)OCc1ccccc1	13.1% [8.5 µM] (inactive)
CC1(C)N=C(N)N=C(N)N1c1ccc(OCCCNC(=O)Nc2ccc(S(=O)(=O)F)cc2)c(Cl)c1	32.3% (inactive)
O=C(CN1CCN(C(=O)c2ccco2)CC1)Nc1ccc(Cl)cc1C(=O)c1ccccc1Cl	90.7% (inactive)
Cc1cc(N(CCCl)CCCl)ccc1C=Nc1ccccc1-c1ccccc1	62.8% (inactive)
Cn1cc(-c2csc(-c3cn(CCN4CCOCC4)c4ccccc34)n2)c2cccnc21	79.8% (inactive)
CCOC(=O)[C@@H](C)C[C@H](Cc1ccccc1)NC(=O)c1csc([C@@H](C[C@H](C(C)C)N(C)C(=O)[C@H](CC)NC(=O)[C@H]2CCCCN2C)OC(C)=O)n1	29.1% (inactive)

SMILES	growth
ClC1=C(Cl)C(Cl)(C2(Cl)C(Cl)=C(Cl)C(Cl)=C2Cl)C(Cl)=C1Cl	-46.4% (active)
O=C([O][Hg][CH2]C1OCCOC1[CH2][Hg][O]C(=O)c1ccccc1)c1ccccc1 (configuration not stated)	114% (inactive)
COc1ccc([As]=[As]c2ccc(OC)c(NCS(=O)(=O)O)c2)cc1NCS(=O)(=O)O (configuration not stated)	17.8% (inactive)
[Cl][Hg][n]1c(-c2ccco2)nc2ccccc21	105% (inactive)
CCC[CH2][Sn]([CH2]CCC)([CH2]CCC)[O]c1ccc(Cl)cc1Cl	-91% (active)
NC(CCl)CCl	103% (inactive)
CN1CCC(c2c[nH]c3ccccc23)C1 (configuration not stated)	111% (inactive)
CCCCCCCCCCCCCCCCCC1OC[C@@H](COC(=O)O[C@@H](C(=O)O[C@H]2C[C@@]3(O)[C@@H](OC(=O)c4ccccc4)[C@@H]4[C@]5(OC(C)=O)CO[C@@H]5C[C@H](O)[C@@]4(C)C(=O)[C@H](OC(C)=O)C(=C2C)C3(C)C)[C@@H](NC(=O)c2ccccc2)c2ccccc2)O1 (some centres not stated)	66% (inactive)
CC1=C([Te]c2ccc(O)cc2)C(=O)c2ccccc2C1=O	13.8% (inactive)
O=C1NC(=O)C(=Cc2cn(CCCCCCn3c4ccccc4c(=O)c4ccccc43)c3ccccc23)C(=O)N1	94.5% (inactive)
CC(C)OC(=O)[C@H](C)NP(=O)(Oc1ccccc1)C1CCCN(O)C1=O (some centres not stated)	93.9% (inactive)
CCCCCCC(=O)NC1=C(N2CC2)C(=O)C(NC(=O)CCCCCC)=C(N2CC2)C1=O	52.9% (inactive)
COc1ccc(/C=C\c2cc(OC)c(OC)c(OC)c2)cc1NS(=O)(=O)c1ccc(Cl)cc1	79.4% (inactive)
CC[C@H](C)[C@H](NC(=O)[C@H]1CCCCN1C)C(=O)N(C)[C@H](CC(=O)c1nc(C(=O)N[C@@H](Cc2ccccc2)C[C@H](C)C(=O)O)cs1)C(C)C	84.2% (inactive)
C[C@]12C[C@@H](CO)[C@H](O)C[C@@H]1CC[C@@H]1[C@@H]2CC[C@]2(C)[C@@H](O)CC[C@@H]12	103% (inactive)
[Cl][Hg][c]1cc[c]([Hg][Cl])o1	51.3% (inactive)
NC(=S)c1cn(C2OC(CO)C(O)C2O)c2ncnc(N)c12 (configuration not stated)	-20.9% (active)
COC(=O)CC[C@H](Cc1ccccc1)NC(=O)c1csc([C@@H](C[C@H](C(C)C)N(C)C(=O)[C@@H](NC(=O)[C@H]2CCCCN2C)C(C)C)OC(C)=O)n1	26.6% (inactive)
